According to PubChem BioAssay:
Calls of active or inactive are those of the source. Unless noted, how the calls were made is not given here.

Assays:
[1] = resazurin metabolic signal in HepG2 cells – cell-based, resazurin fluorescence, 24 h, PK04 Diversity Set, profiling panel (AID 1172); conditions: HepG2 viability, higher = more signal; further: test concentration not given here
[2] = budding yeast growth changes without added modifier – OD600, strain BY4716, 24 h, basal condition, primary screen (AID 1173); conditions: S. cerevisiae BY4716 growth, OD600, 24 h; higher = more signal, called active from +8 up or from −8 down
[3] = viability profiling in MM1S myeloma cells – cell-based, resazurin fluorescence, basal, 24 h, PK04 Diversity Set, profiling panel (AID 1174); conditions: higher = more signal, called active from +8 up or from −8 down;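 further: MM1S multiple myeloma cell line; test concentration not given here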
[4] = target: Dihydroorotate dehydrogenase (quinone), mitochondrial (Plasmodium falciparum (isolate 3D7)) (UniProt Q08210); test: inhibition of P. falciparum DHODH – biochemical, C-terminal His tag, absorbance 600 nm, primary screen (AID 1175); conditions: PfDHODH enzyme, DCIP absorbance 600 nm; higher = more signal, called active from +8 up or from −8 down;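 further: recombinant parasite enzyme with a five histidine tag at its C terminus; test concentration not given here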
Chain of Dihydroorotate dehydrogenase (quinone), mitochondrial (Plasmodium falciparum (isolate 3D7)) (Q08210 whole entry, looked up): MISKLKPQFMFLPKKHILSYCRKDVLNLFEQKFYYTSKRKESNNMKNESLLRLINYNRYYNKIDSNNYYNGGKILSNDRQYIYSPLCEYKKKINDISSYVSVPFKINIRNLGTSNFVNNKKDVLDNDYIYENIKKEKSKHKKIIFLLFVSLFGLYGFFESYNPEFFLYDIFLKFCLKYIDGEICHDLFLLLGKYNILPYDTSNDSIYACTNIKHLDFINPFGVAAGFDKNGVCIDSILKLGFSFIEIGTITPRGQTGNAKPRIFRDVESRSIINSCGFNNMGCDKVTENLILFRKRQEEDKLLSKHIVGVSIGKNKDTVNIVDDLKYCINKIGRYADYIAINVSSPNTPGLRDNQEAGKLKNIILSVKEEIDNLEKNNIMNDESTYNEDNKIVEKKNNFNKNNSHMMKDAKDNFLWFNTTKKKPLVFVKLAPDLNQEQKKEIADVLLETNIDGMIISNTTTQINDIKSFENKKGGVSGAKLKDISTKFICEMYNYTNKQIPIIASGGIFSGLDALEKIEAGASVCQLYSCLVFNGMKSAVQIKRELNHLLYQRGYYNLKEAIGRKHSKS

[5] = inhibition of PAO1 biofilm formation – strain PAO1, LB-PBS medium, absorbance 600 nm, primary screen (AID 1176); further: test concentration not given here; conditions: P. aeruginosa PAO1 growth/biofilm, A600, 12 h; higher = more signal
[6] = growth modulation of vineyard yeast isolate – strain RM11-1a, OD600, basal, 24 h, primary screen (AID 1177);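 further: cultures grown under basal conditions with no added stressor; test concentration not given here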; conditions: S. cerevisiae RM11-1a growth, OD600, 24 h; higher = more signal, called active from +8 up or from −8 down
[7] = growth of efflux-deficient E. coli DRC39 – strain DRC39, OD650, 24 h, E. coli filamentation inducers, primary screen (AID 1178);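 further: growth measured as culture turbidity by optical density at 650 nm; test concentration not given here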; conditions: E. coli DRC39 acrAB, higher = more signal, called active from +8 up or from −8 down
[8] = growth of efflux-deficient E. coli DRC39 – strain DRC39, OD650, 48 h, E. coli filamentation inducers, primary screen (AID 1179);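 further: screen aims at cell division blockers that make cells filament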; conditions: E. coli DRC39 delta-acrAB growth, higher = more signal, called active from +8 up or from −8 down
[9] = viability profiling in RPMI8226 myeloma cells – cell-based, resazurin fluorescence, basal, 24 h, PK04 Diversity Set, profiling panel (AID 1180); conditions: higher = more signal;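 further: RPMI8826 multiple myeloma cell line at 5000 cells per well; test concentration not given here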
[10] = target: E3 ubiquitin-protein ligase XIAP (Homo sapiens) (UniProt P98170); test: small molecules binding XIAP protein – biophysical, small-molecule microarray, fluorescence 635 nm, primary screen (AID 1181); conditions: higher = more signal;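 further: score merges 667 nm emission and signal to noise over triplicate slides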
Chain of E3 ubiquitin-protein ligase XIAP (Homo sapiens) (P98170 whole entry, looked up): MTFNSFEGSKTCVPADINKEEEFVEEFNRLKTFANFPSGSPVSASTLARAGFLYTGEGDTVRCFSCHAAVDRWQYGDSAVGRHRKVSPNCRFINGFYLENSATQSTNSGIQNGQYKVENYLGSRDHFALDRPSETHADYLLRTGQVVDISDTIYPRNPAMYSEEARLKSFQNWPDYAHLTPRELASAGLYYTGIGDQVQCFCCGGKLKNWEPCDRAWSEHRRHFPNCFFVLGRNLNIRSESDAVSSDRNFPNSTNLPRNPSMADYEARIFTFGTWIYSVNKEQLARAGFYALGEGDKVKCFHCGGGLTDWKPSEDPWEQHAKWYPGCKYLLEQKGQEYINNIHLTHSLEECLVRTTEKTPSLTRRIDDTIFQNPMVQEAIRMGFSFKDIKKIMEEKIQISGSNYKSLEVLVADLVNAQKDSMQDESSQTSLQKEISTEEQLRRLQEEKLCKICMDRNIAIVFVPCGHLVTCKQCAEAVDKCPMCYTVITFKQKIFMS

Structure (SMILES)	z-score [1]	z-score [2]	z-score [3]	composite z-score [4]	z-score [5]	z-score [6]	z-score [7]	z-score [8]	z-score [9]	composite z-score [10]
Cc1ccc(S[C@]2(C(=O)NC(C)C)CC(=O)N(Cc3ccccc3Cl)[C@@H]2c2ccc(CO)cc2I)cc1	0.36	-3.93 (inactive)	-2.83 (inactive)	-0.766 (inactive)	0.723 (inactive)	-1.89 (inactive)	0.0051 (inactive)	-0.465 (inactive)	-2.24	-0.074
C=CCOC(=O)[C@H]1[C@@H]2C(=O)O[C@@H](c3ccccc3)[C@@H](c3ccccc3)N2[C@@H](c2ccc(OCCOC(=O)[C@H]3C[C@H]4C(=O)N5CCC[C@H]5C(=O)N4[C@H]3c3ccc(O)cc3)cc2)[C@]12C(=O)Nc1ccccc12	0.697	1.66 (inactive)	0.744 (inactive)	-0.391 (inactive)	3.67 (inactive)	1.84 (inactive)	-0.0749 (inactive)	-0.13 (inactive)	0.435	0.201
COc1ccc([Si](C)(C)[C@H]2[C@H](CCO)O[C@@]3(C(=O)N(Cc4ccc(N5C(=O)COc6ccccc65)cc4)c4ccccc43)[C@@H]2C)cc1	-1.97	0.573 (inactive)	-4.21 (inactive)	-0.349 (inactive)	3.06 (inactive)	3.3 (inactive)	0.404 (inactive)	-0.288 (inactive)	-5.05	0.144
CCOC(=O)C[C@H]1[C@H](OC(=O)Cc2ccc3c(c2)OCO3)[C@@H](NC(=O)c2ccc(-c3ccccc3)cc2)c2cc(OCCCO)ccc2N1C(=O)Cc1ccc(OC)cc1	0.366	-1.02 (inactive)	0.322 (inactive)	-1.32 (inactive)	-0.0178 (inactive)	-1.82 (inactive)	0.261 (inactive)	0.877 (inactive)	0.489	0.179
CCCCCN1CC=CC23O[C@@H]4/C=C\CCCOC(=O)C4[C@H]2C(=O)N(CCCO)[C@@H]3C1=O (stereo not given in full)	1.15	-1.26 (inactive)	1.21 (inactive)	-1.37 (inactive)	0.661 (inactive)	-1.32 (inactive)	0.581 (inactive)	0.025 (inactive)	1.72	0.239
O=C1NC(=O)C2C1C=CC(C(O)C(c1ccccc1)c1ccccc1)N2Nc1ccc(Cl)cc1Cl (stereo not given)	-2.23	-2.63 (inactive)	-1.05 (inactive)	0.125 (inactive)	0.599 (inactive)	1.17 (inactive)	-0.659 (inactive)	-0.712 (inactive)	-1.62	0.236
CCCCC=C[C@@H](NC(=O)Oc1cccc(C(F)(F)F)c1)c1ccccc1	-1.68	1.74 (inactive)	-2.06 (inactive)	-3.25 (inactive)	2.62 (inactive)	1.37 (inactive)	-0.844 (inactive)	-0.665 (inactive)	-2.1	0.0748
O=C1c2ccccc2[C@@]2(Cc3ccccc3N(CCN3CCOCC3)C2=O)[C@H](c2ccc(CO)cc2)N1Cc1ccccc1	-0.864	-0.187 (inactive)	0.757 (inactive)	-4.94 (inactive)	0.168 (inactive)	0.167 (inactive)	0.839 (inactive)	1.61 (inactive)	0.386	-0.278
COc1cc2c(cc1O)C=[N+](Cc1cccc(OC(F)(F)F)c1)CC2	-0.935	0.165 (inactive)	-0.682 (inactive)	-3.35 (inactive)	-0.531 (inactive)	-0.957 (inactive)	0.0214 (inactive)	0.569 (inactive)	-1.25	-0.259
Cc1ccc(S[C@]2(C(=O)NCC(C)C)CC(=O)N(Cc3cc(C(F)(F)F)cc(C(F)(F)F)c3)[C@@H]2c2ccc(CO)cc2I)cc1	-0.0295	-3.38 (inactive)	-2.99 (inactive)	-0.83 (inactive)	-0.522 (inactive)	-1.19 (inactive)	-0.155 (inactive)	-0.586 (inactive)	-2.27	-0.17
C=C(COC)/C(=C/C[C@@H](OC(C)=O)c1ccc(CO)o1)c1cnc2ccccc2c1	-0.956	-0.677 (inactive)	0.915 (inactive)	-8.64 (active)	0.579 (inactive)	0.704 (inactive)	0.685 (inactive)	-0.0551 (inactive)	0.47	0.0225
C=CC[C@]1(C(=O)N2CCCCC2)N=C(c2ccc(OCCCO)cc2)O[C@H]1c1ccccc1	1.77	-2.06 (inactive)	0.91 (inactive)	-0.309 (inactive)	-0.481 (inactive)	0.646 (inactive)	0.825 (inactive)	-0.189 (inactive)	1.93	-0.0563
COc1ccc([Si](C)(C)[C@@H]2[C@@H](CC(=O)N3Cc4ccccc4C[C@H]3CO)O[C@]3(C(=O)N(C)c4c(Br)cc(C)cc43)[C@H]2C)cc1	-2.26	-1.5 (inactive)	-6.01 (inactive)	0.961 (inactive)	1.85 (inactive)	1.7 (inactive)	1.34 (inactive)	1.01 (inactive)	-5.76	-0.089
COC(=O)[C@@]1(Cc2ccccc2)[C@H]2c3cc(C(=O)N4CCCC4)n(CC4CC4)c3C[C@H]2CN1C(=O)c1ccccc1	-1.34	1.38 (inactive)	-1.75 (inactive)	-0.0475 (inactive)	0.936 (inactive)	1.25 (inactive)	-0.889 (inactive)	-1.44 (inactive)	-2.27	0.637
C=C(CCCC)/C(=C/C[C@@H](OC(C)=O)c1ccccc1OCCO)c1cnc2ccccc2c1	-1.25	-1.66 (inactive)	-0.614 (inactive)	-7.22 (inactive)	0.191 (inactive)	0.862 (inactive)	-0.765 (inactive)	-0.587 (inactive)	-0.52	-0.198
CC(C)C[C@@H]1NC(=O)[C@H]2C[C@@H](C(=O)NCCCCCCN)[C@@H](c3ccc(O)cc3)N2C1=O	-0.632	-0.134 (inactive)	-0.403 (inactive)	0.0444 (inactive)	-0.226 (inactive)	-0.459 (inactive)	-0.396 (inactive)	-0.975 (inactive)	-0.299	-0.338
CCN(CC)c1ccc(N2CC=CC34O[C@@H]5/C=C\CCCOC(=O)C5[C@H]3C(=O)N(CCO)[C@@H]4C2=O)cc1 (stereo not given in full)	-1.46	0.245 (inactive)	-0.0391 (inactive)	0.174 (inactive)	-0.606 (inactive)	0.747 (inactive)	-1.16 (inactive)	-1.26 (inactive)	0.547	0.56
COCCCNC(=O)[C@@]1(Cc2ccccc2N=[N+]=[N-])N=C(c2ccc(OCCCO)cc2)O[C@H]1c1ccccc1N=[N+]=[N-]	-0.993	-0.181 (inactive)	-2.32 (inactive)	1.21 (inactive)	0.454 (inactive)	1.83 (inactive)	0.478 (inactive)	-0.607 (inactive)	-1.99	0.323
CCC(CC)C(O)C1C=CC2C(=O)N(C)C(=O)C2N1Nc1ccccc1 (stereo not given)	-0.138	-0.692 (inactive)	-0.193 (inactive)	-0.546 (inactive)	1.12 (inactive)	-0.0874 (inactive)	-0.53 (inactive)	-0.662 (inactive)	0.257	0.661
COc1ccc(C#Cc2ccc3c(c2)[C@]2(C(=O)N3)[C@H](c3ccccc3OCCO)N3[C@H](c4ccccc4)[C@H](c4ccccc4)OC(=O)[C@H]3[C@@H]2C(=O)O)cc1	1.86	1.75 (inactive)	-3.05 (inactive)	-24.8 (active)	2.76 (inactive)	3.13 (inactive)	1.06 (inactive)	0.047 (inactive)	-6.75	0.284
